# Experimental data as given in PubChem BioAssay AID504848 (National Center for Advancing Translational Sciences (NCATS), 2011).
# The campaign covered roughly 2,300 compounds. About 1,400 (61%) were called active. Inconclusive results (about 29%) are left out. The set was probably picked from earlier hits. The list shows a part of the results. A number with no mark means an inactive call. The call rests on the fitted dose curve; in most records, active means well fitted inhibition curve with a large enough effect; inconclusive means small, poorly fitted or top-dose-only effect, or effect the other way; inactive means no such curve, though single readings can be large or run the other way.
# Assay: Confirmation screen for delayed death inhibitors of the malarial parasite plastid, 96 hour incubation; further: nearly all actives have a fitted effect of over 60% in size
# Conditions: P. falciparum luciferase growth in erythrocytes; series mostly up to 28.7 µM; activity change, negative = inhibition: at the top concentration
# How it was run: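 Two-generation (96 h, 37 C) exposure of P. falciparum carrying an integrated firefly luciferase reporter in erythrocytes, 0.1% parasitemia and 2% hematocrit final, Albumax-supplemented RPMI. Luminescence decrease measures growth inhibition.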
# On the % scale 0 is the no-effect control and ±100 the full control effect; potency means the concentration at half of the fitted maximal effect.
Structure (SMILES),"activity change, negative = inhibition [%]",Potency
COc1ccc(C2(c3ccc(OC)cc3)NC(=O)N(CC(=O)Nc3ccc(C(N)=O)cc3)C2=O)cc1,–,3.98 µM (active)
CCOC(=O)c1cc(-c2ccccc2)sc1NC(=O)C(C)OC(=O)c1cccnc1Cl (stereo not given),–,6.31 µM (active)
CC(C)NC(=S)N/N=C/c1sc(N2CCCCC2)nc1-c1cccs1,–,5.01 µM (active)
S=C(NCc1ccncc1)Nc1ccc(Br)cc1Cl,–,12.6 µM (active)
Cc1ccc(C(=O)OCc2nnc(-c3ccc(Br)cc3)o2)cc1,-5.53,–
Cc1nn(-c2ccccc2)c(C)c1NC(=O)COC(=O)[C@@H](NC(=O)c1ccccc1)C(C)C,-20.8,–
CCOC(=O)C1CCCN(Cc2ccc(OCc3ccccc3)c(OC)c2)C1 (stereo not given),–,10 µM (active)
CCCCc1nc2cc(C(=O)N3CCN(c4nc(C)cnc4C)CC3)ccc2o1,–,10 µM (active)
O=C(/C=C/c1cccnc1)/C=C/c1cccnc1,–,3.55 µM (active)
CC1(C)CCSC(/C=C/c2ccccc2)=N1,–,6.31 µM (active)
CC[C@@H](C(=O)[C@@H](C)[C@@H](O)[C@H](C)CCc1ccc(C)c(O)c1C(=O)O)[C@H]1O[C@](CC)([C@H]2CC[C@](O)(CC)[C@H](C)O2)C[C@@H]1C,–,0.631 µM (active)
O=C(CNC(=O)c1ccco1)OCC(=O)c1ccccc1,-20.9,–
O=C(Nc1ccc2c(c1)CCCN2C(=O)c1ccco1)c1cc([N+](=O)[O-])ccc1Cl,–,14.1 µM (active)
CCCNC(=O)COc1coc(CN2CCN(c3cccc(Cl)c3)CC2)cc1=O,–,10 µM (active)
CO[C@H]1OC2O[C@@]3(C)CC[C@H]4[C@H](C)CC[C@@H]([C@H]1C)[C@@]24OO3 (stereo not given in full),–,0.0631 µM (active)
Cc1cccc(NC(=O)[C@H](Cc2c[nH]c3ccccc23)NC(=O)[C@@H]2Cc3ccccc3CN2)c1,–,10 µM (active)
N=c1c2c3c(sc2ncn1Cc1ccccc1)CCCC3,-12.3,–
CC1(CCc2ccc3c(c2)OCO3)NCCc2c1[nH]c1ccccc21 (stereo not given),–,7.08 µM (active)
Cc1cccc(-c2c(NC(=O)c3ccco3)oc3ccc(Cl)cc3c2=O)c1,-13.7,–
CCCCN(CCCNC(=O)C1CCN(C(=O)c2cc3sccc3n2C)CC1)Cc1ccccc1,–,0.562 µM (active)
COc1ccccc1-c1coc2cc(OC(=O)N3CCOCC3)ccc2c1=O,-2.61,–
O=C(COC(=O)c1ccc(F)c(S(=O)(=O)N2CCOCC2)c1)Nc1ccc2[nH]c(=O)[nH]c2c1,-7.71,–
O=C(CCl)Nc1c2c(nn1-c1ccccc1)CSC2,–,2.24 µM (active)

Structure (SMILES),"activity change, negative = inhibition [%]",Potency
CCCc1cc(=O)n2nc(N3CCC(C(=O)N4CCN(c5ccc(OC)cc5)CC4)CC3)sc2n1,–,10 µM (active)
CCCCN(CCCC)CC(O)c1cc(Cl)cc2c1-c1ccc(Cl)cc1/C2=C/c1ccc(Cl)cc1 (stereo not given),–,0.0562 µM (active)
COc1ccc(CCn2c(C(C)C)nc3c(c(=O)c4ccccc4n3C)c2=O)cc1,–,3.16 µM (active)
O=C(Nc1ccccc1)C1=C[C@@H](C2CCCCC2)C[C@@H](OCc2ccc(CO)cc2)O1,–,10 µM (active)
Cn1c(=O)c([N+](=O)[O-])c(-n2ccnc2)c2ccccc21,–,14.1 µM (active)
CC#CC#Cc1cccc(=O)o1,–,3.98 µM (active)
COc1ccc(/C=C/C(=O)c2ccc(C(=O)/C=C/c3ccc(OC)c(OC)c3)cc2)cc1OC,-104,–
CC(C)[C@H](NC(=O)N1CCn2c1nc1ccccc12)C(=O)N[C@H](C(=O)O)c1ccccc1,-11.3,–
O=C(N/N=C(\CC(=O)c1cccs1)C(F)(F)F)c1ccncc1,-31.4,–
Oc1cccc2ccc(/C=C/c3ccccc3Br)nc12,–,2.24 µM (active)
COc1cccc(C(=O)/C=C/c2ccc(OCC#N)c(OC)c2)c1,–,3.98 µM (active)
CC(=O)N1CN(C2CCCC2)Cc2c1sc1c2CCCC1,–,6.31 µM (active)
COc1cc(CNC2CCCCCCC2)ccc1OCC(N)=O,–,12.6 µM (active)
CC[n+]1ccccc1/C=C/c1ccc(N(C)C)cc1,–,1.58 µM (active)
O=C(/C=C/Sc1ncn[nH]1)c1ccc(Cl)cc1,–,12.6 µM (active)
COc1ccc(NC(=S)N2CCC(Cc3ccccc3)CC2)cc1OC,–,12.6 µM (active)
Cc1ccc(Oc2nc3ccccn3c(=O)c2/C=C(\C#N)C(=O)NC2CCS(=O)(=O)C2)c(C)c1 (stereo not given),–,10 µM (active)
COc1cnc(-c2ccccn2)nc1N(C)c1ccccc1,–,2 µM (active)
COc1ccccc1NC(=O)c1ccc2nc(-c3ccccc3)c(-c3ccccc3)nc2c1,2.71,–
CCCCCCCCC[n+]1cccc2c3ccccc3ccc21,–,0.158 µM (active)
O=C1c2cccc3cc([N+](=O)[O-])cc(c23)C(=O)N1CCN1CCCC1,–,12.6 µM (active)
COc1ccc(NS(=O)(=O)c2cc(OCC(N)=O)c(C)cc2Cl)cc1,–,5.01 µM (active)
